Assay results reported in PubChem BioAssay.
Unmarked numbers belong to inactive results. Active and inactive are the calls of the source. Unless noted, no stated cut-off is given here; in the data, active means inhibition above about 44%; inactive means the rest.

How the values were obtained:
[1] = StAR promoter reporter inhibitors, counter-screen for LRH-1 inverse agonist project, cell-based, luminescence, high throughput (AID 651611; in the data active means inhibition above about 28%); conditions: StAR promoter luciferase reporter counterscreen, at 3.6 µM, stronger effect = higher value
[2] = molecular target: Nuclear receptor subfamily 5 group A member 2 (Homo sapiens) (UniProt O00482); assay: LRH-1 (NR5A2) inverse agonists, retest, confirmation, cell-based, luminescence (AID 651613; in the data active means inhibition above about 42%;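 further: HEK293T cells co-transfected with LRH-1 and StAR promoter luciferase reporter; 0% = vehicle wells and 100% = parental cells lacking receptor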); conditions: cell-based LRH-1 luciferase reporter, inverse agonism; at 3.6 µM; stronger effect = higher value
Sequence of Nuclear receptor subfamily 5 group A member 2 (Homo sapiens) (O00482 whole entry, looked up): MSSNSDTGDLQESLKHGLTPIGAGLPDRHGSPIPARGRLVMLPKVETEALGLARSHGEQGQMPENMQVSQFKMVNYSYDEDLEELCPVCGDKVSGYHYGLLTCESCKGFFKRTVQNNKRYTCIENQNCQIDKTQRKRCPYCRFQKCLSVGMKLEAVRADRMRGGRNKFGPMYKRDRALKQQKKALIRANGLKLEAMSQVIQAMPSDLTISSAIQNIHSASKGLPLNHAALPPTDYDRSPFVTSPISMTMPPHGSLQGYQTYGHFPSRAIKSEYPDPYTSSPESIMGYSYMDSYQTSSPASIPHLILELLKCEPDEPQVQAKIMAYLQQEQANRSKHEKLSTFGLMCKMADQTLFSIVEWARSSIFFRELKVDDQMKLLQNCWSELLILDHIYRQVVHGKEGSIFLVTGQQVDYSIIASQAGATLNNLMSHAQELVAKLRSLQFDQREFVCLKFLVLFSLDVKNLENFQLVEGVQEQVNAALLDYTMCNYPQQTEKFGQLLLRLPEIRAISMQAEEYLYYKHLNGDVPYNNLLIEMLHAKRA

[3] = molecular target: Steroidogenic factor 1 (Homo sapiens) (UniProt Q13285); assay: SF1 (NR5A1) inverse agonists, counter-screen for LRH-1 inverse agonist project, cell-based, luminescence, high throughput (AID 651614); conditions: cell-based SF1 luciferase reporter, at 3.6 µM, stronger effect = higher value;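 further: cells cotransfected with StAR promoter reporter and SF1 expression vector; 0% = vehicle on cells with receptor and 100% = vehicle on cells lacking receptor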
Sequence of Steroidogenic factor 1 (Homo sapiens) (Q13285 whole entry, looked up, the tested form may be a part): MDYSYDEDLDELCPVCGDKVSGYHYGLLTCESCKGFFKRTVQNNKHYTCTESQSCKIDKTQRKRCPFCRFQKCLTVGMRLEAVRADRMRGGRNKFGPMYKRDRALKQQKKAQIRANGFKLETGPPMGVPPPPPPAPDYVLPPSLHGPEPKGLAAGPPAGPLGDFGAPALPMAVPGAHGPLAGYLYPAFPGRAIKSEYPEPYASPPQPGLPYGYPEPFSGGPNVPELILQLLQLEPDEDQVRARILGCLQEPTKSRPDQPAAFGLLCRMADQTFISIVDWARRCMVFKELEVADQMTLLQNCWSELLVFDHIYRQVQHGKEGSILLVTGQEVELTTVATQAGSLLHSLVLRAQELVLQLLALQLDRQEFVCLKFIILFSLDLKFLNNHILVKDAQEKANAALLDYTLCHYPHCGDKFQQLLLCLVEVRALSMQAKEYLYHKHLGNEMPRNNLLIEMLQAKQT

[4] = VP16 transactivation reporter inhibitors, counter-screen for LRH-1 inverse agonist project, cell-based, luminescence, high throughput (AID 651615; in the data active means inhibition above about 33%); conditions: Gal4-VP16 luciferase reporter cells, at 3.6 µM, stronger effect = higher value

Row | Compound | inhibition [1] | inhibition [2] | inhibition [3] | inhibition [4]
1 | CC(=O)N1CCc2c(sc(NC(=O)CCS(=O)(=O)c3ccc(C)cc3)c2C#N)C1 | 11.7% | 52.5% (active) | 43.6% (active) | -1.4%
2 | COc1ccccc1-c1cc(NC(C)=O)c2ncc(-c3ccc(S(C)(=O)=O)cc3)n2c1 | 23.8% | 49.3% (active) | 48.6% (active) | -21.1%
3 | CNC(=O)c1nc(C)c(C2(C)CC(c3cccc([N+](=O)[O-])c3)=NO2)s1 (stereo not drawn) | 8.75% | 27% | 35.6% | -1.29%
4 | O=C(Nc1cccc(S(=O)(=O)Nc2ccc(Cl)cc2)c1)c1ccc(Cl)nc1 | 41.3% (active) | 65% (active) | 63.3% (active) | 56.9% (active)
5 | Cc1nnsc1S(=O)c1ccc(Br)cc1 (stereo not drawn) | 4.11% | 45.4% (active) | 44.9% (active) | 3.37%
6 | Cc1ccc2nsnc2c1NC(=O)c1ccc([N+](=O)[O-])o1 | 14.4% | 57.8% (active) | 55.7% (active) | -22.5%
7 | COc1ccc(CCNC(=O)CSc2nn3c(=O)c(C)nnc3s2)cc1OC | 8.26% | 57.5% (active) | 47.2% (active) | -10.1%
8 | CCn1c2ccccc2c2cc(/C=N/n3cn[nH]c3=S)ccc21 | 4.27% | 28.1% | 34.3% | -3.24%
9 | Cc1cc(OCC(=O)NC2CC2)c2c(C)c(C)c(=O)oc2c1 | 13.4% | 65.4% (active) | 53.2% (active) | -21.9%
10 | O=C(Nc1cccc2ncccc12)c1ccc([N+](=O)[O-])o1 | 16.2% | 69.9% (active) | 64.4% (active) | -17.5%
11 | CCc1cccc2sc(N3CCN(C(=O)c4ccc([N+](=O)[O-])o4)CC3)nc12 | 3.02% | 57.7% (active) | 52.5% (active) | 17.4%
12 | CS(=O)(=O)c1ccc(Cl)c(NC(=O)Nc2ccccc2)c1 | -6.75% | 25.1% | 17.5% | -2.94%
13 | CC(=O)Oc1ccc2oc(=O)c3c(c2c1)CCCN3C(=O)CN1CCN(c2ncccn2)CC1 | 12.8% | 58% (active) | 66.4% (active) | -13.8%
14 | CN(C)S(=O)(=O)c1ccc(C(=O)NCc2ccc3[nH]c4c(c3c2)CCCC4)cc1 | 24.6% | 39.3% | 54.4% (active) | -9.28%
15 | CN(CC(=O)Nc1ccc(N2CCOCC2)cc1)CC(=O)Nc1ccc(N2CCOCC2)cc1 | 4.02% | 52.1% (active) | 54.2% (active) | -8.87%
16 | CC(C)CC1(C)NC(=O)N(CC(=O)Nc2ccc3c(c2)OCCO3)C1=O (stereo not drawn) | 16.7% | 54.2% (active) | 53% (active) | 7.91%
17 | CCOc1ccc(CCNC(=O)COC(=O)c2ccc(F)c(S(=O)(=O)N3CCOCC3)c2)cc1OCC | 10.3% | 61.8% (active) | 61.6% (active) | -3.82%
18 | CC(O)(c1cccc(F)c1)c1nc(-c2ccc(S(C)(=O)=O)cc2)cs1 (stereo not drawn) | 2.43% | 48.7% (active) | 44.9% (active) | -6.85%
19 | O=C(c1ccccc1)c1ccc2nc(N3CCN(C(=O)c4ccco4)CC3)c3nncn3c2c1 | 3.94% | 43% (active) | 44.3% (active) | -14.2%
20 | CCn1nnnc1SCC(=O)N(C)C1CCS(=O)(=O)C1 (stereo not drawn) | 12.5% | 47.9% (active) | 48.1% (active) | -0.7%
21 | OC1(c2ccc(OC(F)F)cc2)CSC(=Nc2cccnc2)N1C1CC1 (stereo not drawn) | 11.3% | 43.3% (active) | 48.8% (active) | 40% (active)
22 | Cc1cc(O)c(/C=N/Nc2cccc(Cl)c2)c(=O)o1 | -0.11% | 44.5% (active) | 24.6% | 56% (active)
23 | Cc1ccc2cccc(OCC(=O)NCCC3=CCCCC3)c2n1 | 8.76% | 61.1% (active) | 58.1% (active) | -3.55%
24 | O=C(Nc1nc(-c2cccs2)cs1)c1ccc([N+](=O)[O-])o1 | -1.18% | 51.9% (active) | 62.9% (active) | -34.9%
25 | CN(C)c1ccc(S(=O)(=O)N2CCCCC2)cc1NC(=O)CCNC(=O)c1ccc(Cl)cc1 | 6.54% | 3.72% | 1.24% | -0.3%
26 | CC(=O)c1ccc(-c2cnc3c(NC=O)cc(-c4ccc(S(C)(=O)=O)cc4)cn23)cc1 | 31.7% (active) | 74.8% (active) | 70.3% (active) | -0.51%

Row | Compound | inhibition [1] | inhibition [2] | inhibition [3] | inhibition [4]
27 | O=C(c1ccc([N+](=O)[O-])o1)N1CCN(c2nc3c(F)cc(F)cc3s2)CC1 | -14.9% | 60.2% (active) | 60.4% (active) | -0.11%
28 | Cc1ccc(NC(=O)CSc2nnc(CNC(=O)c3ccco3)n2C)c(C)c1 | 6.66% | 58.5% (active) | 51.4% (active) | -7.24%
29 | CC(=O)Nc1ccc(NC(=O)CSc2nnc(COc3ccccc3C)n2CC2CCCO2)cc1 (stereo not drawn) | 16.5% | 64.6% (active) | 57.3% (active) | -5.23%
30 | COc1cccc(-c2cnc3c(NC=O)cc(-c4ccc(S(C)(=O)=O)cc4)cn23)c1 | 30.2% (active) | 61.5% (active) | 52.4% (active) | -0.78%
31 | Cc1sc2ncnc(NCC(O)c3ccc([N+](=O)[O-])cc3)c2c1C (stereo not drawn) | 15.4% | 51.7% (active) | 53.5% (active) | 42.1% (active)
32 | COc1ccc(Oc2ccc(NC(=O)c3ccccc3C)cc2)cc1 | 8.67% | 38.8% | 40.1% | -18.1%
33 | O=[N+]([O-])c1cc2ncccc2c2ncccc12 | 42.1% (active) | 56.2% (active) | 53.1% (active) | -8.8%
34 | Cc1ccc(-c2csc(NC(=O)c3ccc([N+](=O)[O-])o3)n2)cc1 | 3.07% | 57.5% (active) | 54.4% (active) | -19.4%
35 | COc1ccc(N2CCN(C(=O)CN3C(=O)NC4(CCCCCC4)C3=O)CC2)cc1 | 7.32% | 46.6% (active) | 43.3% (active) | -4.03%
36 | CNC(=S)N/N=C/c1cn(Cc2ccc(C)cc2)c2ccccc12 | 2.35% | 46.9% (active) | 46.8% (active) | 1.56%
37 | Cc1cc(C)c2c(NC(=O)CCl)nn(C)c2n1 | 46.8% (active) | 64.2% (active) | 68.7% (active) | -39.7%
38 | COc1ccc2c(c1)CCN(C(=O)CCl)C2C1C(=O)CCCC1=O (stereo not drawn) | 10.2% | 59% (active) | 54.4% (active) | -6.95%
39 | COc1ccccc1-c1nnc2sc(-c3ccc(N(C)C)cc3)nn12 | 50.1% (active) | 31% | 57.1% (active) | 31.2% (active)
40 | NC(=O)c1ccc(NC(=O)COC(=O)C2COc3ccccc3O2)cc1 (stereo not drawn) | 21.9% | 52.4% (active) | 56.7% (active) | -20.5%
41 | NS(=O)(=O)c1ccc(CCNC(=O)COc2ccc3c4c(c(=O)oc3c2)CCC4)cc1 | 13.4% | 41.7% (active) | 38.2% | -15.4%
42 | O=C(c1cc(COc2cccc3cnccc23)on1)N1CCCC(CCCO)C1 (stereo not drawn) | 35.4% (active) | 66.4% (active) | 70.5% (active) | 63.5% (active)
43 | Cc1cc(OCC(=O)Nc2ccc(OCc3ccccc3)cc2)nc(C(C)C)n1 | -0.66% | 48% (active) | 32.4% | 15.2%
44 | Cc1cc(NC(=O)C(Cl)Cl)cc2c1OCO2 | 10.4% | 59.2% (active) | 45.6% (active) | -10.1%
45 | COCc1cc(C)nc(SCC(=O)Nc2cc3c(cc2C#N)OCO3)c1C#N | -4.84% | 45.3% (active) | 47.2% (active) | -12.4%
46 | Cc1c(Cl)cccc1NC(=O)CSc1nnc(C)n1CC1CCCO1 (stereo not drawn) | -4.11% | 38.1% | 14.9% | -6.95%
47 | CCN(CC)S(=O)(=O)c1cc(NC(=O)CCCOc2ccc(C(C)=O)cc2)ccc1C | 2.6% | 42.6% (active) | 19.8% | 21.1%
48 | O=C(COc1ccc(C(=O)c2ccccc2)cc1)NCc1ccc(F)cc1 | 19.9% | 28.7% | 37.9% | 30.4%
49 | COc1ccc(CCNC(=O)CN2C(=O)C3(OCCCO3)c3ccccc32)cc1OC | 11.2% | 45.7% (active) | 52.5% (active) | -9.46%
50 | COC(=O)c1ccc(NC(=O)CN2CCC(NC(=O)c3ccccc3F)CC2)cc1 | 23.6% | 52.3% (active) | 44.1% (active) | -4.8%
51 | Cc1ccc2[nH]c(C)c(/C=C/c3cc[n+](C)cc3)c2c1 | 39.2% (active) | 77.4% (active) | 67.3% (active) | 67.8% (active)
52 | Nc1ccc(C(=O)NN2C(=O)[C@H](Cl)C2c2ccc(Cl)cc2)cc1 (stereo partly drawn) | 8.81% | 43.1% (active) | 52.1% (active) | -16.2%
